Only some compounds are listed: those with a hit (about 2.3% of all), similar ones and a draw of the others.
CHO-K1 Ca antag – nonselective inhibitor or artifact in parental CHO-K1 cells | ATP-induced calcium, Fluo-8 fluorescence | inhibition, % at 3 µM | 0.6% of 360,000 active;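 active = inhibition above a per-plate cutoff, the plate's mean sample inhibition plus 3 SD, cut at about 24% in these data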
M1 PAM – potentiates human M1 receptor response to acetylcholine. P11229. CHO-K1 hM1, Fluo-8 calcium fluorescence, ACh EC20; 0% = ACh EC20, 100% = maximal ACh. activation, % at 3 µM. 0.088% of 360,000 active. AID 588819; in the data active = activation above about 19%, passing the limit was not always enough
Target sequence (P11229 whole entry, looked up): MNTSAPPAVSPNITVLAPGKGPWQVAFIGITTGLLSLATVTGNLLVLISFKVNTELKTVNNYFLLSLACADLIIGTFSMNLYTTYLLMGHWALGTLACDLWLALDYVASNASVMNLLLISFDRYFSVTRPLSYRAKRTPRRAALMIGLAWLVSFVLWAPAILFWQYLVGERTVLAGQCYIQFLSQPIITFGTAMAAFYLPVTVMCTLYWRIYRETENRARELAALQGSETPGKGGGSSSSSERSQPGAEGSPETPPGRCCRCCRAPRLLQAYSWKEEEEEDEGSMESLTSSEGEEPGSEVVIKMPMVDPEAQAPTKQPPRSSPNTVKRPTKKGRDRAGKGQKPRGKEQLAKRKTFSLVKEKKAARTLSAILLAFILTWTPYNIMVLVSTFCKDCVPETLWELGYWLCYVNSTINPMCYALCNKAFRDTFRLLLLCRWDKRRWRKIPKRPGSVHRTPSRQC
M1 PAM parental – M1 PAM counterscreen hit in parental CHO-K1 cells | activation, % at 3 µM | ATP EC20, Fluo-8 calcium fluorescence; 0% at ATP EC20, 100% at ATP max | 0.02% of 360,000 active | AID 602247;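 active = activation above the run cutoff, the mean activation of all test compounds plus 3 SD, cut at about 40% in these data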;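 also: peak over basal fluorescence ratio in a 140 s read after ATP addition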
M1 ag parental – nonselective activator or artifact in parental CHO-K1 cells. Fluo-8 calcium fluorescence; scaled to maximal ATP response, vehicle zero. activation, % at 3 µM. 0.48% of 360,000 active; in the data active = activation above about 15%;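 also: untransfected CHO-K1 host cells lacking M1 receptor as counterscreen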
CHRM1 antagonist – blocks human M1 muscarinic receptor; inhibition, % at 3 µM; P11229; CHO-K1 hM1, Fluo-8 calcium fluorescence, ACh EC80 antagonist; AID 588852; 1.3% of 360,000 active;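 active = percent inhibition above its own plate's cutoff, namely the mean of that plate's compound wells plus 3 SD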;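 also: peak over basal fluorescence ratio during 140 s after agonist addition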
CHRM1 agonist – agonists of human M1 muscarinic receptor; 0.33% of 360,000 active; P11229; activation, % at 3 µM; CHO-K1 hM1, Fluo-8 calcium fluorescence, agonist mode; 0% DMSO, 100% acetylcholine EC100;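 active = activation above the run's mean compound activation plus 3 SD, cut at about 16% in these data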;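 also: peak over basal fluorescence ratio within a 140 s kinetic read after compound addition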
Each line names hits and unclear results; the compound was inactive in the other large screens.

COc1ccc(-[n+]2c(-c3ccccc3)cc(-c3ccc(C)cc3)cc2-c2ccccc2)cc1	CHRM1 antagonist 86
O=C(/C=C/c1ccccc1)N1Cc2ccccc2-n2nncc2C1	none
Cc1ccccc1-n1c(-c2ccc([N+](=O)[O-])cc2)nc2ccccc2c1=O	CHRM1 antagonist 49
CNc1ccc2oc(C[C@H]3O[C@@]4(CC[C@H]3C)O[C@H]([C@H](C)C(=O)c3ccc[nH]3)[C@H](C)C[C@H]4C)nc2c1C(=O)O	CHO-K1 Ca antag 49, M1 ag parental 33, CHRM1 antagonist 94, CHRM1 agonist 105
O=C1NC(=O)N(c2ccc(Cl)cc2)C(=O)/C1=C\c1ccc(Sc2nc3ccccc3[nH]2)o1	CHO-K1 Ca antag 29
CCOC(=O)c1ccc(NC(=O)N2C[C@@H]3C[C@@H](C2)c2cccc(=O)n2C3)cc1	CHO-K1 Ca antag 25
CCCOC(=O)c1ccc(-[n+]2c(-c3ccccc3)cc(-c3ccccc3)cc2-c2ccccc2)cc1	CHRM1 antagonist 45
COc1ccc(C(=O)C2CCCN(Cc3ccc(F)cc3F)C2)cc1F (stereo not given)	CHRM1 antagonist 71
O=C1NCN(c2ccccc2)C12CCN(C(c1ccnc3ccccc13)c1nnnn1C1CCCCC1)CC2 (stereo not given)	none
COC1CC2C=C(C)C=CC=CC(=O)NC(c3ccccc3)CC=CCCC(O)CC(=O)C2=C1O (stereo not given)	CHRM1 antagonist 56
c1ccc(C(c2ccccc2)c2ccncc2)cc1	CHRM1 antagonist 70
COc1ccc(C(=O)C2CCCN(Cc3cccc(C)n3)C2)c(OC)c1 (stereo not given)	CHRM1 antagonist 46
Cc1ccc(-[n+]2c(Cc3nn(-c4ccccc4)c(C)[n+]3-c3ccc(C)cc3)nn(-c3ccccc3)c2C)cc1	none
CCN1/C(=C/C=C/C2=[N+](CC)c3ccccc3C2(C)C)C(C)(C)c2ccccc21	CHO-K1 Ca antag 95, M1 ag parental 437, CHRM1 antagonist 100, CHRM1 agonist 460
COc1ccc(-c2cc(-c3ccccc3)[n+](C)c(-c3ccccc3)c2)cc1	none
O=C1CCCN1CC#CCN1CCCC1	CHRM1 antagonist 87, CHRM1 agonist 102
CC(C)CNC(=O)c1c(N)n(Cc2ccc3c(c2)OCO3)c2nc3ccccc3nc12	CHRM1 antagonist 41
CSCCC(c1nnnn1-c1c(C)cccc1C)N1CCC2(CC1)C(=O)NCN2c1ccccc1 (stereo not given)	none
Cc1nc2cc(OC(=O)N(C)Cc3cccc(-c4ccncc4)c3)ccc2s1	none (no result: M1 PAM, CHRM1 antagonist, CHRM1 agonist)
O=C(O)c1ccc(-[n+]2c(-c3ccccc3)cc(-c3ccccc3)cc2-c2ccccc2)cc1	none
COc1ccc(C(c2nnnn2C2CCCC2)N2CCC3(CC2)C(=O)NCN3c2ccccc2)cc1 (stereo not given)	none
O=C(CN1CCN(C(=O)COc2cccc(F)c2)CC1)Nc1ccc(Cl)c(C(F)(F)F)c1	none
CC(C)OCCCNC(=O)c1c(N)n(Cc2cccs2)c2nc3ccccc3nc12	CHO-K1 Ca antag 25
O=c1c2ccccc2nc(-c2ccccc2)n1-c1ccncc1	CHO-K1 Ca antag 31
O=C1NC(=O)C(=Cc2ccc(Sc3ccccc3)o2)C(=O)N1	none
COc1ccc(OC(=O)N(C)C[C@H]2OCc3cnnn3CCCC(=O)N([C@H](C)CO)C[C@H]2C)cc1	none
CN1C2CCC1CC(OC(c1ccccc1)c1ccccc1N)C2 (stereo not given)	CHRM1 antagonist 99
O=c1[nH]c2ccccc2n1C1CCN(CCCC(c2ccc(F)cc2)c2ccc(F)cc2)CC1	CHRM1 agonist 21
C[N+]1=C(/C=C/Nc2ccccc2)C(C)(C)c2ccccc21	none
O=c1c2ccccc2nc(-c2ccc([N+](=O)[O-])cc2)n1-c1ccccc1	none
Clc1ccccc1CNC1CN2CCC1CC2 (stereo not given)	CHRM1 antagonist 39
CC(=O)OC1CC2OC3C=C(C)CCC3(C)C1(C)C21CO1 (stereo not given)	none
COC(=O)C12CCc3c(ccc4cc(OC)ccc34)C1=CC(=O)C2 (stereo not given)	none
O=S(=O)(NC1CN2CCC1CC2)c1ccc(Cl)cc1 (stereo not given)	CHRM1 antagonist 25
CN(Cc1cccc(-c2ccncc2)c1)C(=O)Oc1ccccc1Cl	none (no result: M1 PAM, CHRM1 antagonist, CHRM1 agonist)
CCn1ccnc1CN1CCCC(C(=O)c2cccc(C(F)(F)F)c2)C1 (stereo not given)	CHRM1 antagonist 78
CC1CCOC(=O)C=CC=CC(=O)OC2CC3OC4C5OC5(C)C(O)CC4(COC(=O)C1O)C2(C)C31CO1 (stereo not given)	none
Cc1nc2cc(-c3ccccc3)nn2c(C)c1CCC(=O)N1CCC2(CC1)OCCO2	CHO-K1 Ca antag 24
Cc1ccccc1-[n+]1c(-c2ccccc2)cc(-c2ccccc2)cc1-c1ccccc1	CHRM1 antagonist 65
CC1(CCCc2ccc(N(CCCl)CCCl)cc2)NC(=O)NC1=O (stereo not given)	none
Cc1ccccc1CCNCc1cc2cccc(C)c2[nH]c1=O	none
O=C(c1cccc(C(F)(F)F)c1)C1CCCN(Cc2ncc[nH]2)C1 (stereo not given)	none
c1ccc(-c2ccc(CN3Cc4ccccc4-n4nncc4C3)cc2)cc1	CHRM1 antagonist 36
CC(=O)c1cccc(NC(=O)N2C[C@H]3C[C@@H](C2)c2cccc(=O)n2C3)c1	CHO-K1 Ca antag 29
Cc1nc2ncnn2c(C)c1CCC(=O)N1CCC2(CC1)OCCO2	none
CN(Cc1cccc(-c2ccncc2)c1)C(=O)Oc1ccccc1Cc1ccccc1	CHO-K1 Ca antag 24 (no result: M1 PAM, CHRM1 antagonist, CHRM1 agonist)
COc1cccc(OC)c1CN1CCCC(C(=O)c2cccc(Cl)c2)C1 (stereo not given)	none
COc1ccc(C(=O)C2CCCN(CCc3ccccc3)C2)cc1OC (stereo not given)	CHRM1 antagonist 55
COC(=O)C1=C(c2ccc(Cl)c(C(F)(F)F)c2)C[C@@H]2CC[C@H]1N2C(=O)NC1CCCCC1	none
CCCCCCn1c(O)c(C=NCCN2CCOCC2)c(=O)[nH]c1=O	M1 ag parental 17
COc1ccc(C(=O)C2CCCN(Cc3ccc(C)s3)C2)c(OC)c1 (stereo not given)	none
CC(C)CCn1c(N)c(C(=O)NCc2cccs2)c2nc3ccccc3nc21	none
CC1=CC2OC3CC4OC(=O)C=CC=CC(=O)OCCC(C)C(O)C(=O)OCC2(CC1)C4(C)C31CO1 (stereo not given)	CHRM1 antagonist 37
Oc1ccccc1-[n+]1c(-c2ccccc2)cc(-c2ccccc2)cc1-c1ccccc1	none
COc1ccc(C(=O)C2CCCN(C3CSCCSC3)C2)c(C)c1 (stereo not given)	CHRM1 antagonist 54
